Measurements as given in PubChem BioAssay (NCATS).
Records with an inconclusive call do not appear. Active and inactive are the calls of the source. The call rests on the fitted dose curve; in most records, active means well fitted inhibition curve with a large enough effect; inconclusive means small, poorly fitted or top-dose-only effect; inactive means flat fitted curve, though single readings scatter.

Legend:
PAD = assay: qHTS profiling for inhibitors of Plasmodium falciparum proliferation (AID 504749);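 further: 0% = DMSO vehicle and full inhibition = artemisinin control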; settings: P. falciparum in erythrocytes, SYBR Green DNA, 72 h; series mostly up to 28.7 µM
Procedure, shortened: (§1)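 SYBR Green fluorescence (ex 485 nm, em 535 nm) reports parasite DNA after 72 h compound exposure of infected red cells at 0.3% parasitemia, 2.5% hematocrit; signal normalized to 0.29 uM artemisinin and vehicle wells.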

PC15 = assay: as above; settings: P. falciparum in erythrocytes, SYBR Green DNA, 72 h; series mostly up to 28.7 µM
Procedure, shortened: as §1

PC26 = assay: as above; settings: P. falciparum in erythrocytes, SYBR Green DNA, 72 h; series mostly up to 28.7 µM
Procedure, shortened: as §1

PC49 = assay: as above; settings: P. falciparum in erythrocytes, SYBR Green DNA, 72 h; series mostly up to 28.7 µM
Procedure, shortened: as §1

SC27B = assay: as above; settings: P. falciparum in erythrocytes, SYBR Green DNA, 72 h; series mostly up to 28.7 µM
Procedure, shortened: as §1

TAB109 = assay: as above; settings: P. falciparum in erythrocytes, SYBR Green DNA, 72 h; series mostly up to 28.7 µM
Procedure, shortened: as §1

TAB113 = assay: as above; settings: P. falciparum in erythrocytes, SYBR Green DNA, 72 h; series mostly up to 28.7 µM
Procedure, shortened: as §1

TAB165 = assay: as above; settings: P. falciparum in erythrocytes, SYBR Green DNA, 72 h; series mostly up to 28.7 µM
Procedure, shortened: as §1

W2 = assay: as above; settings: P. falciparum in erythrocytes, SYBR Green DNA, 72 h; series mostly up to 28.7 µM
Procedure, shortened: as §1

KB-3-1 = assay: Cytotoxic Profiling of Annotated Libraries Using Quantitative High-Throughput Screening (AID 1296008); settings: Five cell lines viability, CellTiter-Glo ATP luminescence, 48-72 h; max response: stronger effect = lower value; further: on the % scale 0 is the no-effect control and ±100 the full control effect
Procedure, shortened: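 Cells exposed to compounds for 48 or 72 hr at 37 degrees Celsius. Viability read as ATP-coupled luminescence with CellTiter-Glo after 10 min at room temperature.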
Further: nearly all actives have a fitted effect of over 60% in size.

Cc1nc(NS(=O)(=O)c2ccc(N)cc2)nc(C)c1Br
inactive: Potency (PAD) | Potency (PC15) | Potency (PC26) | Potency (PC49) | Potency (SC27B) | Potency (TAB109) | Potency (TAB113) | Potency (TAB165) | Potency (W2) | max response (KB-3-1) 9.38%

OC[C@H]1O[C@@](CO)(O[C@H]2O[C@H](CO)[C@@H](O)[C@H](O)[C@H]2O)[C@@H](O)[C@@H]1O
inactive: Potency (PAD) | Potency (PC15) | Potency (PC26) | Potency (PC49) | Potency (SC27B) | Potency (TAB109) | Potency (TAB113) | Potency (TAB165) | Potency (W2) | max response (KB-3-1) 8.24%

O=C(O)CCC/C=C\C[C@@H]1[C@@H](/C=C/[C@@H](O)COc2cccc(Cl)c2)[C@H](O)C[C@@H]1O
inactive: Potency (PAD) | Potency (PC15) | Potency (PC26) | Potency (PC49) | Potency (SC27B) | Potency (TAB109) | Potency (TAB113) | Potency (TAB165) | Potency (W2) | max response (KB-3-1) -2.7%

Cc1ncc[nH]1
inactive: Potency (PAD) | Potency (PC15) | Potency (PC26) | Potency (PC49) | Potency (SC27B) | Potency (TAB109) | Potency (TAB113) | Potency (TAB165) | Potency (W2) | max response (KB-3-1) 3.25%

CCCCO
inactive: Potency (PAD) | Potency (PC15) | Potency (PC26) | Potency (PC49) | Potency (SC27B) | Potency (TAB109) | Potency (TAB113) | Potency (TAB165) | Potency (W2) | max response (KB-3-1) -19.5%

C[C@H](CCC(=O)O)[C@H]1CC[C@H]2[C@@H]3CC[C@@H]4C[C@H](O)CC[C@]4(C)[C@H]3C[C@H](O)[C@]12C
inactive: Potency (PAD) | Potency (PC15) | Potency (PC26) | Potency (PC49) | Potency (SC27B) | Potency (TAB109) | Potency (TAB113) | Potency (TAB165) | Potency (W2) | max response (KB-3-1) -0.187%

Cc1ccccn1
inactive: Potency (PAD) | Potency (PC15) | Potency (PC26) | Potency (PC49) | Potency (SC27B) | Potency (TAB109) | Potency (TAB113) | Potency (TAB165) | Potency (W2) | max response (KB-3-1) -6.48%

C/C=C/C=C/C(=O)O
inactive: Potency (PAD) | Potency (PC15) | Potency (PC26) | Potency (PC49) | Potency (SC27B) | Potency (TAB109) | Potency (TAB113) | Potency (TAB165) | Potency (W2) | max response (KB-3-1) 5.4%

C=CCN1CCCC1CNC(=O)c1cc(S(N)(=O)=O)cc(OC)c1OC (stereo not given)
inactive: Potency (PAD) | Potency (PC15) | Potency (PC26) | Potency (PC49) | Potency (SC27B) | Potency (TAB109) | Potency (TAB113) | Potency (TAB165) | Potency (W2) | max response (KB-3-1) 5.61%

CC(=O)NCCCS(=O)(=O)O
inactive: Potency (PAD) | Potency (PC15) | Potency (PC26) | Potency (PC49) | Potency (SC27B) | Potency (TAB109) | Potency (TAB113) | Potency (TAB165) | Potency (W2) | max response (KB-3-1) 14.2%

NC(=O)Oc1ccc(Cc2ccccc2)cc1
inactive: Potency (PAD) | Potency (PC15) | Potency (PC26) | Potency (PC49) | Potency (SC27B) | Potency (TAB109) | Potency (TAB113) | Potency (TAB165) | Potency (W2) | max response (KB-3-1) 11.9%

O=P(O)(O)CP(=O)(O)O
inactive: Potency (PAD) | Potency (PC15) | Potency (PC26) | Potency (PC49) | Potency (SC27B) | Potency (TAB109) | Potency (TAB113) | Potency (TAB165) | Potency (W2) | max response (KB-3-1) -3.6%

CC1=CCC2CC1C2(C)C (stereo not given)
inactive: Potency (PAD) | Potency (PC15) | Potency (PC26) | Potency (PC49) | Potency (SC27B) | Potency (TAB109) | Potency (TAB113) | Potency (TAB165) | Potency (W2) | max response (KB-3-1) 16.6%

Cc1ncc(C[n+]2csc(CCO)c2C)c(N)n1
inactive: Potency (PAD) | Potency (PC15) | Potency (PC26) | Potency (PC49) | Potency (SC27B) | Potency (TAB109) | Potency (TAB113) | Potency (TAB165) | Potency (W2) | max response (KB-3-1) -14.6%

CCc1ncnc2cc(OC)c(OC)cc12
inactive: Potency (PAD) | Potency (PC15) | Potency (PC26) | Potency (PC49) | Potency (SC27B) | Potency (TAB109) | Potency (TAB113) | Potency (TAB165) | Potency (W2) | max response (KB-3-1) -4.18%

CN1C(=O)OC(C)(C)C1=O
inactive: Potency (PAD) | Potency (PC15) | Potency (PC26) | Potency (PC49) | Potency (SC27B) | Potency (TAB109) | Potency (TAB113) | Potency (TAB165) | Potency (W2) | max response (KB-3-1) 3.96%

CC(CNC(=O)c1cccnc1)NC(=O)c1cccnc1 (stereo not given)
inactive: Potency (PAD) | Potency (PC15) | Potency (PC26) | Potency (PC49) | Potency (SC27B) | Potency (TAB109) | Potency (TAB113) | Potency (TAB165) | Potency (W2) | max response (KB-3-1) -1.27%

CC1=C(/C=C/C(C)=C/C=C/C(C)=C/C(=O)Oc2c(C)c(C)c3c(c2C)CC[C@@](C)(CCC[C@H](C)CCC[C@H](C)CCCC(C)C)O3)C(C)(C)CCC1
inactive: Potency (PAD) | Potency (PC15) | Potency (PC26) | Potency (PC49) | Potency (SC27B) | Potency (TAB109) | Potency (TAB113) | Potency (TAB165) | Potency (W2) | max response (KB-3-1) -1.1%

CCN(CC)CCOc1ccc2nc(N(C)C)sc2c1
inactive: Potency (PAD) | Potency (PC15) | Potency (PC26) | Potency (PC49) | Potency (SC27B) | Potency (TAB109) | Potency (TAB113) | Potency (TAB165) | Potency (W2) | max response (KB-3-1) -23.9%

OC1OC[C@@H](O)[C@H](O)[C@@H]1O (stereo not given in full)
inactive: Potency (PAD) | Potency (PC15) | Potency (PC26) | Potency (PC49) | Potency (SC27B) | Potency (TAB109) | Potency (TAB113) | Potency (TAB165) | Potency (W2) | max response (KB-3-1) 12.5%

CC(/C=C/C=C(\C)C(=O)O[C@@H]1O[C@H](CO[C@@H]2O[C@H](CO)[C@@H](O)[C@H](O)[C@H]2O)[C@@H](O)[C@H](O)[C@H]1O)=C\C=C\C=C(C)\C=C\C=C(/C)C(=O)O[C@@H]1O[C@H](CO[C@@H]2O[C@H](CO)[C@@H](O)[C@H](O)[C@H]2O)[C@@H](O)[C@H](O)[C@H]1O
inactive: Potency (PAD) | Potency (PC15) | Potency (PC26) | Potency (PC49) | Potency (SC27B) | Potency (TAB109) | Potency (TAB113) | Potency (TAB165) | Potency (W2) | max response (KB-3-1) 1.72%

CO
inactive: Potency (PAD) | Potency (PC15) | Potency (PC26) | Potency (PC49) | Potency (SC27B) | Potency (TAB109) | Potency (TAB113) | Potency (TAB165) | Potency (W2) | max response (KB-3-1) 17.7%
